Drawing on PubChem BioAssay AID602474 (National Center for Advancing Translational Sciences (NCATS), 2012), this text covers Potency for 40 compounds.

Inconclusive results are not listed. Where a call stands in place of a potency, no number is given. Active and inactive are the calls of the source. The call rests on the fitted dose curve; in most records, active means well fitted inhibition curve with a large enough effect; inconclusive means small, poorly fitted or top-dose-only effect; inactive means no such curve, though single readings can be large or run the other way.

Chain of Luciferin 4-monooxygenase (Photinus pyralis) (P08659 whole entry, looked up): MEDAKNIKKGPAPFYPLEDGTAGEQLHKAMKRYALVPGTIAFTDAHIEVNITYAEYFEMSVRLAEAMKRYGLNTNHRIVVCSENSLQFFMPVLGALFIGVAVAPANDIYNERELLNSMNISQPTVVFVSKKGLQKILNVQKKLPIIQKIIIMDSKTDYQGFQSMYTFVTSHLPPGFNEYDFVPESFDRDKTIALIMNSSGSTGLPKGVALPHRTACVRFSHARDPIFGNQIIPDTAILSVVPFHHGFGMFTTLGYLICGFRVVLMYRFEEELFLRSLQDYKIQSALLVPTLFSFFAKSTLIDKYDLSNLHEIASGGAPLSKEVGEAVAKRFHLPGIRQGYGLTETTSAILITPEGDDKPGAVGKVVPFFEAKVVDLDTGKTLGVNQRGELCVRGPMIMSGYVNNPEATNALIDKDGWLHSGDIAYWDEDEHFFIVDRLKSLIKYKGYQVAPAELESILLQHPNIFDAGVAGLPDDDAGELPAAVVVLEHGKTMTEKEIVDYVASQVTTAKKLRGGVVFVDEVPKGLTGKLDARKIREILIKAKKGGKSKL

The experiment addresses Luciferin 4-monooxygenase (Photinus pyralis) (UniProt P08659). Kind of experiment: FLuc inhibitory activity for the follow-up compounds in a biochemical assay with a commercial detection reagent - BriteliteTM Plus (PerkinElmer). The following applies: purified FLuc, Britelite Plus luminescence; series mostly up to 38.3 µM. From the text: NCGC Assay Overview: Firefly (Photinus pyralis) luciferase is one of the most commonly used transcriptional reporters. It is considered one of the more dynamically responsive reporters - that is, responsive to changes in reporter transcription - as it requires no post-translational modifications and is enzymatically active directly after protein synthesis (Wood, 1998). With no endogenous expression in mammalian cells and without the requirement of external excitation, it offers very little background signal, thus generally providing excellent signal to background for most assays. Previous profiling work to determine the prevalence of compounds that affect FLuc enzymatic activity (PubChem AID 411) identified that ~3% of the MLSMR library (then at ~72K) inhibited FLuc (Auld et al., 2008). […] Of the compounds identified in this profile that inhibited FLuc, 151 compounds were selected for further analysis, in an effort to better understand their mode of inhibiting FLuc. The assay described here was to determine the activity of the compounds in a FLuc assay that used a commercial formulation of detection reagent (BriteliteTM Plus; PerkinElmer).
NCGC Assay Protocol Summary: Reagents: Britelite Plus detection reagent; 50mM Tris acetate, pH 7.5; 10nM P. pyralis luciferase (Sigma #L9506) Control compounds used were two known firefly luciferase inhibitors (3-(5-(3-chlorophenyl)-1,2,4-oxadiazol-3-yl)benzoic acid and 5-(2-fluorophenyl)-3-phenyl-1,2,4-oxadiazole), and DMSO. Assay Summary: Three microliters of buffer containing firefly luciferase (final concentrations: 50mM Tris acetate, 10nM P. pyralis luciferase) are dispensed into each well of a Greiner white, solid-bottom 1536-well format plate using a flying reagent dispenser (FRD). These assay plates were then treated with 23nL of compound or DMSO using a Kalypsys pin tool, which allows for delivery of a 12-point intraplate titration of each compound to the assay plate (quantitative HTS), with final compound concentrations ranging from approximately ~38uM to 0.2nM. Three microliters of 2X Britelite Plus detection reagent was then delivered by FRD to each well. Luciferase activity was then measured using a ViewLux CCD imager (PerkinElmer), with an average exposure time of 2-30 seconds (2X binning, medium/high gain).
In the case of `CCOc1ccc2nc(NC(=O)c3cc([N+](=O)[O-])ccc3N3CCOCC3)sc2c1`, the Potency result is “inactive”. Next, `O=C(Nc1ccccc1C(=O)O)c1cccc(NC(=O)c2ccccc2Cl)c1`: “inactive”; `Cc1ccc(C(=O)O/N=C(\N)c2ccccn2)c(Cl)c1`: 0.0252 µM (active); `O=C(O)c1cccc(NC(=O)c2cccc(S(=O)(=O)N3CCc4ccccc43)c2)c1`: “inactive”. Consider `O=C(O)c1ccc(NC(=O)c2ccccc2NC(=O)c2cccc(Br)c2)cc1`, for which the Potency entry was “inactive”.

With `c1ccc2sc(-c3ccc4c(c3)OCO4)nc2c1`, the Potency was 1.79 µM (active).

Consider `COc1ccccc1C(=O)Nc1ccc(C(=O)O)cc1`, for which the Potency result was “inactive”. `Cc1ccc2sc(-c3ccc(N)cc3)nc2c1`: the Potency is 0.798 µM (active). For the compound `O=C(O)c1cccc(NC(=O)c2ccccc2NC(=O)c2ccco2)c1`, the Potency result is “inactive”. Next, `O=C(O)c1cccc(NC(=O)c2ccc(COc3ccc(Cl)cc3)cc2)c1`: “inactive”; `O=C(Nc1c(Cl)cc(Cl)cc1-c1nc2ccccc2s1)c1ccc(Br)o1`: 17.9 µM (active). Next, `O=C(O)c1cccc(NC(=O)c2ccc(S(=O)(=O)c3ccccc3)cc2)c1`: “inactive”; `O=C(Nc1cccc(-c2nc3ccccc3s2)c1)C1=COCCO1`: “inactive”.

For the compound `CCOc1ccc2nc(NC(=O)c3ccccn3)sc2c1`, the Potency is 0.895 µM (active). As to `CCOc1ccc2nc(NC(=O)c3ccccc3)sc2c1`, the Potency was 2.52 µM (active). To `COc1ccc2nc(NC(=O)c3cccs3)sc2c1` belongs “inactive”. To `COc1ccc2nc(NC(=O)c3ccc([N+](=O)[O-])o3)sc2c1` belongs 3.56 µM (active).

With `Cc1cccc(NS(=O)(=O)c2cccc(C(=O)Nc3cccc(C(=O)O)c3)c2)c1`, the Potency result was “inactive”.

Turning to `Nc1ccc(-c2nc3ccc(C(=O)O)cc3s2)cc1`, the Potency was 0.634 µM (active).

On to `CC(C)c1ccc(C(=O)Nc2ccc(-c3nc4ccccc4s3)c(Cl)c2)cc1`, for which the Potency result is “inactive”.

With `Cc1c(C)c2ccc(OCC(=O)Nc3ccccn3)c(C)c2oc1=O`, the Potency was 0.04 µM (active).

`O=C(Nc1ccccc1C(=O)O)c1cccc(C(=O)Nc2ccccc2C(=O)O)c1`: the Potency result is “inactive”. As for `O=C(Nc1ccccc1C(=O)O)c1cc(S(=O)(=O)Nc2ccccc2)ccc1Cl`, the Potency entry is “inactive”. To `COc1c(C)cccc1C(=O)Nc1ccc(-c2nc3ccccc3s2)c(Cl)c1` belongs 7.11 µM (active); to `Cc1ccc(S(=O)(=O)N2CCOCC2)cc1C(=O)Nc1ccccc1C(=O)O`, “inactive”.

On to `COc1ccc2nc(NC(=O)c3ccco3)sc2c1`, for which the Potency is 1.59 µM (active). With `CCc1noc(C)c1C(=O)Nc1nc2ccc(OC)cc2s1`, the Potency is 0.0504 µM (active). Next, `COc1ccc2nc(NC(=O)c3cccc(S(=O)(=O)N4CCOCC4)c3)sc2c1`: “inactive”. Consider `Nc1ccc(C(=O)Nc2ccccc2C(=O)O)cc1`, for which the Potency was 11.3 µM (active). To `CCOc1ccc(C(=O)Nc2cccc(C(=O)O)c2)cc1Cl` belongs 7.11 µM (active); to `CC(C)(C)C(=O)Nc1ccc(-c2nc3ccccc3s2)cc1`, 0.0179 µM (active); to `COc1ccc2nc(NC(=O)c3ccc4ncsc4c3)sc2c1`, 25.2 µM (active).

In the case of `Cc1ccc(C(=O)Nc2cccc(C(=O)O)c2)cc1`, the Potency was 2 µM (active). Regarding `COc1ccc(Br)cc1C(=O)Nc1ccc(C(=O)O)cc1`, the Potency result was “inactive”. Regarding `COc1ccc2nc(NC(=O)c3ccc(S(=O)(=O)N4CCCC(C)C4)cc3)sc2c1` (stereo not given), the Potency result is “inactive”.

For the compound `O=C(Nc1cccc(-c2nc3ccccc3s2)c1)c1cc(-n2cnnc2)ccc1Cl`, the Potency result was “inactive”. To `COc1ccc(-c2nc3ccccc3s2)cc1NC(=O)c1ccc(F)cc1` belongs “inactive”; to `O=C(O)c1cccc(NC(=O)c2cccc(S(=O)(=O)Nc3cccc(F)c3)c2)c1`, “inactive”. To `Cn1c(N/N=C/c2cc3ccccc3nc2Cl)nc2ccccc21` belongs 12.6 µM (active); to `CCOc1ccc2nc(NC(=O)c3ccoc3C)sc2c1`, 2 µM (active).
